Bioassay records as filed in PubChem BioAssay.
Rows were chosen to be rich in hits. Some 19% of all compounds tested hit in one or more screens of this group.
HepG2 tox: HepG2 cytotoxicity, counter-screen for TGF-b inhibitors | HepG2 CAGA-GFP viability, ATP luminescence, 18 h | Potency, µM (doses to about 46.1 µM), most hits filed as cytotoxic | 0.76% of 410,000 active
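HepG2 CAGA-GFP cells (1000/well, DMEM with 1% FBS) received compound, then TGF-beta at 500 pg/mL final, and were incubated 18 hours at 37 degrees C. Viability was read by CellTiter-Glo luminescence. Media-only wells were set as complete cell-killing and DMSO as no toxicity.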
IL-1B inflam inh: inhibitors of inflammasome signaling (IL-1 beta secretion); THP-1 LPS/ATP IL-1B secretion, AlphaLISA, 16 h; hits give low values; activity change, % at 57.5 µM; 4.7% of 360,000 active; AID 743279; in the data active = activity change below about -50%; inconclusive = mostly about -30% to -49%
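Secreted IL-1B measured by AlphaLISA bead assay after 16 h compound exposure of THP-1 cells; compounds (final up to 57.5 uM) added 1 h before LPS (250 ng/mL) and ATP (1.25 mM) stimulation; lower signal means less secretion.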
TGFb SMAD3 inh: blocks TGF-b signaling; Potency, µM (doses to about 46.1 µM), usual class: inhibitors; AID 588855; 1.2% of 410,000 active; HepG2 CAGA-GFP TGF-b/SMAD3 reporter, GFP fluorescence, 18 h; TGF-beta stimulated, 500 pg/mL final; also: nearly all actives have a fitted effect of over 65% in size
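Smad-responsive CAGA-GFP expression was quantified in HEPG2 cells exposed to compounds and 500 pg/mL final TGF-beta for 18 h at 37 degrees C; unstimulated wells defined full inhibition.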
TDP1 cell CPT: growth inhibition of DT40 Tdp1-/-;hTDP1 cells with camptothecin (screen for TDP1 inhibitors) | 12% of 420,000 active | Potency, µM (series often up to 46.2 µM), usual class: inhibitors | chicken DT40 Tdp1-/-;hTDP1 cells + 20 nM CPT, ATP luminescence, 48 h; also: nearly all actives have a fitted effect of over 55% in size
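Chicken DT40 Tdp1-/- cells complemented with human TDP1, 400 cells/well, exposed to compounds plus 20 nM camptothecin for at least 48 h at 37 C; viability read as ATP content by CellTiter-Glo luminescence.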
TDP1 cell noCPT: qHTS for Inhibitors of human tyrosyl-DNA phosphodiesterase 1 (TDP1): qHTS in cells in absence of CPT. DT40 Tdp1-/- hTDP1 cells, no CPT, ATP luminescence, 48 h. Potency, µM (series often up to 46.2 µM), actives largely listed as inhibitors. 15% of 420,000 active. AID 686978, 2013; also: nearly all actives have a fitted effect of over 55% in size
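Chicken DT40 Tdp1-/- cells stably complemented with human TDP1 were seeded at 400 cells/well with DMSO in place of 20 nM camptothecin. After compound pinning, cells grew at least 48 hr at 37 °C; viability read by CellTiter-Glo luminescence.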
S-ASM inh: inhibitors of human secretory acid sphingomyelinase. placental ASM, HMU-PC fluorogenic substrate, 60 min. AID 504937. 0.006% of 340,000 active. Potency, µM (titrated, usually from 57.5 µM), hits mostly inhibitors. P17405
Target sequence (P17405 47-631 limits assumed): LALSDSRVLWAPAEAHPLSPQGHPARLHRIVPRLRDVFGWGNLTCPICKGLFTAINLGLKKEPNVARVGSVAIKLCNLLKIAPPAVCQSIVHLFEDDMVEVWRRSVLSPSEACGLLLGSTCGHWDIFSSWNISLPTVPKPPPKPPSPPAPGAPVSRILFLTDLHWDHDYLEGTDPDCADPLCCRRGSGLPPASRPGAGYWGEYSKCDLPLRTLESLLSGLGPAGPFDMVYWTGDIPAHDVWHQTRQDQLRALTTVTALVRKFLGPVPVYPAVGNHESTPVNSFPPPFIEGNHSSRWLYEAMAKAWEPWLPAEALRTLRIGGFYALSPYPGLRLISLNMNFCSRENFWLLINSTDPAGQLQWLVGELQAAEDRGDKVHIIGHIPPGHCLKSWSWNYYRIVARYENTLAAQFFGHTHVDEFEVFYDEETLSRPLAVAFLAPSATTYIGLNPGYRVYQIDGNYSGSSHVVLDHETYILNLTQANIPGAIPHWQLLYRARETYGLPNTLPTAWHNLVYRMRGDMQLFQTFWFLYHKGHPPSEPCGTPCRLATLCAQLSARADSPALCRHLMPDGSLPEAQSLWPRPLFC
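Steps: dispense placental human ASM, pin compound, wait 10 min at room temperature, add HMU-PC0 substrate at 9 uM final, incubate 60 min at 37 °C, add stop solution raising pH to 10, read fluorescence.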
A number is an active result; - = inactive; ? = inconclusive; . = not tested or not shown; ! = a repeat was not active. Unless noted, calls follow the shape of the dose curve; as a rule, active = well fitted curve in the direction sought with a large enough effect; inconclusive = small, poorly fitted or top-dose-only effect, or another doubt; inactive = no such curve, though single readings can be large; an effect the other way counts as inactive or inconclusive.

SMILES | HepG2 tox | IL-1B inflam inh | TGFb SMAD3 inh | TDP1 cell CPT | TDP1 cell noCPT | S-ASM inh
Cc1ccc2nc(-c3cccc(Br)c3)c(Cc3ccccc3)n2c1 | - | - | ? | 26µM | ? | .
CSc1nc(SCC(=O)NCc2ccco2)c2c3c(sc2n1)COC(C)(C)C3 | - | - | - | 13µM | 8.2µM | -
COc1ccccc1CNC(=O)CCC1N=C2c3ccccc3N=C(SCc3ccc(C)cc3C)N2C1=O (stereo unspecified) | - | . | ? | 16µM | ? | .
CCC[C@H]1COCCS(=O)(=O)N1Cc1ccc(F)cc1 | - | . | - | - | - | .
CN(C)CC(O)COC(c1ccc(Cl)cc1)c1ccc(Cl)cc1 (stereo unspecified) | 15.8µM | -79.4 | ? | ? | 20.6µM | -
COc1ccc(-c2cc(C(F)(F)F)nc(SCCC(=O)N3CCN4CCCC4C3)n2)cc1 (stereo unspecified) | - | - | - | ? | 26µM | -
COc1cc(Cl)ccc1OC1(C)CCN(Cc2cccn2-c2nccs2)C1 (stereo unspecified) | - | - | - | 11.6µM | 20.6µM | .
Cc1ccc2c(=O)cc(C(=O)N(Cc3ccccc3Cl)C3CCS(=O)(=O)C3)oc2c1 (stereo unspecified) | - | . | - | - | ? | .
Cc1ccc(C(=O)NCC(=O)NC2CCCCCC2)cc1 | - | - | - | - | - | -
COc1ccc(OC)c(NC(=O)c2cc(=O)c3c(C)cc(C)cc3o2)c1 | - | . | - | - | ? | .
COc1ccc(N(Cc2cccs2)C(=O)c2ccc(OC)c(Cl)c2)cc1 | - | . | - | ? | ? | .
O=C(NCC1CCN(Cc2ccccc2F)CC1)Nc1ccc(F)c(Cl)c1 | - | . | ? | ? | ? | .
CN(C)c1ccc(C=NNc2ccccn2)c(Cl)c1 | - | - | - | ? | ? | -
CC(=O)Nc1ccc(NC(=O)C2(C)Cc3c(-c4ccc(NC(C)=O)cc4)ccnc3O2)cc1 (stereo unspecified) | - | - | - | - | - | .
CCCCc1ccc(NC(=O)C2CCCC2)cc1 | - | -67.4 | - | ? | ? | -
C[C@H]1C(=O)N(c2ccccc2)[C@@H]1c1ccccc1 | - | - | - | - | - | -
Nc1ccc(/C=C/c2ccnc3ccccc23)c(N)c1 | - | . | - | 10µM | ? | .
COc1ccc(N2CCN(C(=O)COCc3cc(-c4ccc5c(c4)OCO5)on3)CC2)cc1 | - | - | - | ? | 18µM! | -
CCOC(=O)c1cnc2c(C)cccc2c1Nc1ccc(OC(C)C)cc1 | - | . | - | ? | 23µM | .
O=c1[nH]c(-c2ccccn2)nc2sc(-c3ccccc3)cc12 | - | -102 | ? | 2.3µM | 2.1µM | -
COc1ccc(S(=O)(=O)N2CCOCC2)cc1N(C)S(=O)(=O)c1ccc(C)cc1 | - | - | - | ? | ? | -
Cc1c(-c2ccccc2)c(P(=O)(N2CCOCC2)N2CCOCC2)c2ccccn12 | - | - | - | 25.9µM | ? | -
O=C(NCc1ccccn1)c1[nH]c(C(F)(F)F)nc1-c1ccccc1 | - | - | - | - | - | .
CCCC(C)NC(=O)C1c2ccccc2Oc2ccccc21 (stereo unspecified) | - | - | - | - | - | -
